Data on six compounds can be found in ChEMBL document CHEMBL1961873, “Compounds: GSK PKIS; Assays: Nanosyn kinase panel” (2012).

Test [1] deals with T1, Ephrin type-B receptor 2 (Homo sapiens) (UniProt P29323).
T1 sequence (whole entry): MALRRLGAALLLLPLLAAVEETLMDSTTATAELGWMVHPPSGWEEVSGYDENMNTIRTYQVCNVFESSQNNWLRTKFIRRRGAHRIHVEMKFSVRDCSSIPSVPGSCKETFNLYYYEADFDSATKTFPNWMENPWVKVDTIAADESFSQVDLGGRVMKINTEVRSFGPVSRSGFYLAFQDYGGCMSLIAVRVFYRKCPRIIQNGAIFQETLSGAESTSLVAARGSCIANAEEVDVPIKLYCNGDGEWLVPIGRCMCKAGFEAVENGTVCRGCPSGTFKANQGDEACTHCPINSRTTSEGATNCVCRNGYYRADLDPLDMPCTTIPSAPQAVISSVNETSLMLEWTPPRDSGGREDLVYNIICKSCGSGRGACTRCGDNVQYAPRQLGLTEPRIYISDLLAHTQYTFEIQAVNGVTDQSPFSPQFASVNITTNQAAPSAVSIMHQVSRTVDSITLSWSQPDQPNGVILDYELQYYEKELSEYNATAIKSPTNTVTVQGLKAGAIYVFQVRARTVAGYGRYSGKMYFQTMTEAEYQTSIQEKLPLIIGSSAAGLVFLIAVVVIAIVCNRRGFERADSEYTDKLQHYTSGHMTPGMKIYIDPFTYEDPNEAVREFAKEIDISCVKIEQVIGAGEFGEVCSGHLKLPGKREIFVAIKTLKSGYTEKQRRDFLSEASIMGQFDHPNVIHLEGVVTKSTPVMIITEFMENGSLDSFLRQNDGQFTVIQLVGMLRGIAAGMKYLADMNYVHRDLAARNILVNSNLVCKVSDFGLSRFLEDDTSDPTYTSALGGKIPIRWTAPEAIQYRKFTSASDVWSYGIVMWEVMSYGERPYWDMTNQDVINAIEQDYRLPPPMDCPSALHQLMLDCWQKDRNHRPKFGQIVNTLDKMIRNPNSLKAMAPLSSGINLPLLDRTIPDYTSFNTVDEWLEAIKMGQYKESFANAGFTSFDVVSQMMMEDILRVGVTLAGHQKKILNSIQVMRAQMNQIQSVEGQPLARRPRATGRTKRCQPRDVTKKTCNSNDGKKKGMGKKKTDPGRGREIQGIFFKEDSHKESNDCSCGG
The conditions noted are these: at 1 µM.

In test [2] the target is T2, Ephrin type-B receptor 3 (Homo sapiens) (UniProt P54753).
T2 sequence (whole entry): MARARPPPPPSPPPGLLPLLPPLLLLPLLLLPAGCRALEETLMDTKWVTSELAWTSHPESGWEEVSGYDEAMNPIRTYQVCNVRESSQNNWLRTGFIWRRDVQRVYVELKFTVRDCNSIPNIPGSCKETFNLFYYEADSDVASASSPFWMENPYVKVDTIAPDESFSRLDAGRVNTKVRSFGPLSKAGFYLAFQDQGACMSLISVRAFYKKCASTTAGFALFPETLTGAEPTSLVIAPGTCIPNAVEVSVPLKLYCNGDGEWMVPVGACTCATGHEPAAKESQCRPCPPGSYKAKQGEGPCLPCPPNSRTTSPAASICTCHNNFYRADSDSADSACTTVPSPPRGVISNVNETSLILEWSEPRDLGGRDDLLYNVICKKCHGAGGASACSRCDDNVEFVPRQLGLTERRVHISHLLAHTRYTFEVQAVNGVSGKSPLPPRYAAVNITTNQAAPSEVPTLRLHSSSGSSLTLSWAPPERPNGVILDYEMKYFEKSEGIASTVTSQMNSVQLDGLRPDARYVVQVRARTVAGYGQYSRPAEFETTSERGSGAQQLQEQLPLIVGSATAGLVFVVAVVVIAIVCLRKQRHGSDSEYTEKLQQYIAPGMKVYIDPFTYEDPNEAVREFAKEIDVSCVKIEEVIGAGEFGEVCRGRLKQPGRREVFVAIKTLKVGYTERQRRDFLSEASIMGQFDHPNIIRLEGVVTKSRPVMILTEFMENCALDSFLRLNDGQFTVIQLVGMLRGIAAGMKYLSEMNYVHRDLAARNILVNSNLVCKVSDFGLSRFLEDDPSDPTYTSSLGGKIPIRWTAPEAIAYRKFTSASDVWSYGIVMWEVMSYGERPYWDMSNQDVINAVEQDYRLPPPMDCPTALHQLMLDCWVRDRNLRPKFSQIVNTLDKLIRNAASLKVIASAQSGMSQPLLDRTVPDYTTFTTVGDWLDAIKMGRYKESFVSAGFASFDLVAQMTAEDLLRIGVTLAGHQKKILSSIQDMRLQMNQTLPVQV
The conditions noted are these: at 0.1 µM.

In test [3] the target is T2, Ephrin type-B receptor 3 (Homo sapiens). The conditions noted are these: at 1 µM.
For test [4], the target named is T3, Ephrin type-B receptor 4 (Homo sapiens) (UniProt P54760).
T3 sequence (whole entry): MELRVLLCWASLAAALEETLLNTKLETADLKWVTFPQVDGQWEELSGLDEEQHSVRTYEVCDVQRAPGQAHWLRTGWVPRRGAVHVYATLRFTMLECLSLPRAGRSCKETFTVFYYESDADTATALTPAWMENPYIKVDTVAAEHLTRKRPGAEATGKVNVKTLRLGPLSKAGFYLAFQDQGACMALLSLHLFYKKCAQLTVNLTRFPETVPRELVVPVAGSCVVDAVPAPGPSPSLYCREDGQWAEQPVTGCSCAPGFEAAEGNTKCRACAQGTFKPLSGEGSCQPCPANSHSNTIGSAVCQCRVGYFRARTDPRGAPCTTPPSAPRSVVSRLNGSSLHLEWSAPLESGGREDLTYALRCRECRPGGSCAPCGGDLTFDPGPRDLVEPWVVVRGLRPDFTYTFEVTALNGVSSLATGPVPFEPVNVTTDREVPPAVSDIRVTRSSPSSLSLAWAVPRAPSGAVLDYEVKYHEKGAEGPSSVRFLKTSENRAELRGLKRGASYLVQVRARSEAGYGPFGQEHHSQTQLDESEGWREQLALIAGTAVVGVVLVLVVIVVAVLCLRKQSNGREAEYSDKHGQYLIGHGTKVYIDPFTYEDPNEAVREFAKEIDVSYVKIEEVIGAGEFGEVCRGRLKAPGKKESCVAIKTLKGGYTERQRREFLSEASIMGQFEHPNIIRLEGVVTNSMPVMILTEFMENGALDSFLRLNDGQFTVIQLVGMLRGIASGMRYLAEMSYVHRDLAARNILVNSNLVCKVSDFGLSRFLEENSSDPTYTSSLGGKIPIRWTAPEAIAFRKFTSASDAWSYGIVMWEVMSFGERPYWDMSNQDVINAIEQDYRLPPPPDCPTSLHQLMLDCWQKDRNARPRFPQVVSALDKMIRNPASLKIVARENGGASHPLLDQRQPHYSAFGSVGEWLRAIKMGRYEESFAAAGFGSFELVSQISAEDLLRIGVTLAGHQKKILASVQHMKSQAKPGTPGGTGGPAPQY
Particulars: at 0.1 µM.

For test [5], the target named is T3, Ephrin type-B receptor 4 (Homo sapiens). Particulars: at 1 µM.
The target of test [6] is Receptor tyrosine-protein kinase erbB-2 (Homo sapiens) (UniProt P04626). The conditions noted are these: at 0.1 µM.
The target is the same in test [7]. Particulars: at 1 µM.
Test [8] concerns the target Receptor tyrosine-protein kinase erbB-4 (Homo sapiens) (UniProt Q15303). Particulars: at 0.1 µM.
Test [9] has the same target. Particulars: at 1 µM.
Test [10] has as its target Tyrosine-protein kinase Fer (Homo sapiens) (UniProt P16591). The conditions noted are these: at 0.1 µM.
The target is the same in test [11]. Particulars: at 1 µM.
In test [12] the target is Tyrosine-protein kinase Fes/Fps (Homo sapiens) (UniProt P07332). Particulars: at 0.1 µM.
Test [13] shares this target. Particulars: at 1 µM.
Test [14] addresses Fibroblast growth factor receptor 1 (Homo sapiens) (UniProt P11362). Particulars: at 0.1 µM.
Test [15] has the same target. The conditions noted are these: at 1 µM.
For test [16], the target named is Fibroblast growth factor receptor 2 (Homo sapiens) (UniProt P21802). Particulars: at 0.1 µM.
Test [17] has the same target. The conditions noted are these: at 1 µM.
The target of test [18] is Fibroblast growth factor receptor 3 (Homo sapiens) (UniProt P22607). Particulars: at 0.1 µM.
Test [19] has the same target. The conditions noted are these: at 1 µM.
Test [20] concerns the target Fibroblast growth factor receptor 4 (Homo sapiens) (UniProt P22455). The conditions noted are these: at 0.1 µM.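 Note: values are mean percent inhibition of FGFR4.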

Sequence of Fibroblast growth factor receptor 3 (Homo sapiens) (P22607 23-806 limits assumed): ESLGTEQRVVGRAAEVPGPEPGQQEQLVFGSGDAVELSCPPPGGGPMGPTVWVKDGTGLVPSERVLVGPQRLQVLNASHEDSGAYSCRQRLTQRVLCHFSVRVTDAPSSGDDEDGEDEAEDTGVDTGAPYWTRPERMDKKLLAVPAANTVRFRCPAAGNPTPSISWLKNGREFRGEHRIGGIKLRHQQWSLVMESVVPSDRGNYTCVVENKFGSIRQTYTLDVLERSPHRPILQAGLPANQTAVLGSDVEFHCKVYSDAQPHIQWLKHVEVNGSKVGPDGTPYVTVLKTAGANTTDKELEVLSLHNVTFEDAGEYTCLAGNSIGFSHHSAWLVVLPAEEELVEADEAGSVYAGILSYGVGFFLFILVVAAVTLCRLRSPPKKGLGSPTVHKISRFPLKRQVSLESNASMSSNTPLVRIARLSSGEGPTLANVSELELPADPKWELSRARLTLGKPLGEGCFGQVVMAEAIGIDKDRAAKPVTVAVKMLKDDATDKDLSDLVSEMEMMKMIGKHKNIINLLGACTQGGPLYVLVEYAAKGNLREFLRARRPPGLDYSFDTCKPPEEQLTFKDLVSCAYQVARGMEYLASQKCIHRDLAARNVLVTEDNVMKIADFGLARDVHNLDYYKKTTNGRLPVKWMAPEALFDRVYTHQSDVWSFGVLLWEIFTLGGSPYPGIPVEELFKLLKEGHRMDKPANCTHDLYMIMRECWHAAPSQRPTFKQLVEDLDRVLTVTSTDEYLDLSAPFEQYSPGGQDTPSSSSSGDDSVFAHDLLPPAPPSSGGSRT
Sequence of Fibroblast growth factor receptor 4 (Homo sapiens) (P22455 22-802 limits assumed): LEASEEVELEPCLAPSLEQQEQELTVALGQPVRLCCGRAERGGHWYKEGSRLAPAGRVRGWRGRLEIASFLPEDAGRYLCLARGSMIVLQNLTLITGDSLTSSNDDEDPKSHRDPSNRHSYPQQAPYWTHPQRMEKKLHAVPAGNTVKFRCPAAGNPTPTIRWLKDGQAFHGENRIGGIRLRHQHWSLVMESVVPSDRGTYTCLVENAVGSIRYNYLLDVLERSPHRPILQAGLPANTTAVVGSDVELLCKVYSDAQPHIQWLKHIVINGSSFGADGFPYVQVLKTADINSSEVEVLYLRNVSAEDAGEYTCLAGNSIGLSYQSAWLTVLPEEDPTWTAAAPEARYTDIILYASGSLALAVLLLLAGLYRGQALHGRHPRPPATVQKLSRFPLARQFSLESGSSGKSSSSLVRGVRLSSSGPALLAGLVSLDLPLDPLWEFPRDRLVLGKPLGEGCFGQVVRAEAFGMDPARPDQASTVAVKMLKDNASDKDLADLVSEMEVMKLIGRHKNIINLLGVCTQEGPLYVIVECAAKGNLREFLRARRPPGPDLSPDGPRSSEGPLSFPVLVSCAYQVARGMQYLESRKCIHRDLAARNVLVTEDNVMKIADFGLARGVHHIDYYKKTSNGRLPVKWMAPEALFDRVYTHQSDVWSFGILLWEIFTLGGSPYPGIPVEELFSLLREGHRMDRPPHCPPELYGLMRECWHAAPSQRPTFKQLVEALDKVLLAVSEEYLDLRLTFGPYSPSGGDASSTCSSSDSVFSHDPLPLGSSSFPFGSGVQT
Sequence of Fibroblast growth factor receptor 2 (Homo sapiens) (P21802 22-821 limits assumed): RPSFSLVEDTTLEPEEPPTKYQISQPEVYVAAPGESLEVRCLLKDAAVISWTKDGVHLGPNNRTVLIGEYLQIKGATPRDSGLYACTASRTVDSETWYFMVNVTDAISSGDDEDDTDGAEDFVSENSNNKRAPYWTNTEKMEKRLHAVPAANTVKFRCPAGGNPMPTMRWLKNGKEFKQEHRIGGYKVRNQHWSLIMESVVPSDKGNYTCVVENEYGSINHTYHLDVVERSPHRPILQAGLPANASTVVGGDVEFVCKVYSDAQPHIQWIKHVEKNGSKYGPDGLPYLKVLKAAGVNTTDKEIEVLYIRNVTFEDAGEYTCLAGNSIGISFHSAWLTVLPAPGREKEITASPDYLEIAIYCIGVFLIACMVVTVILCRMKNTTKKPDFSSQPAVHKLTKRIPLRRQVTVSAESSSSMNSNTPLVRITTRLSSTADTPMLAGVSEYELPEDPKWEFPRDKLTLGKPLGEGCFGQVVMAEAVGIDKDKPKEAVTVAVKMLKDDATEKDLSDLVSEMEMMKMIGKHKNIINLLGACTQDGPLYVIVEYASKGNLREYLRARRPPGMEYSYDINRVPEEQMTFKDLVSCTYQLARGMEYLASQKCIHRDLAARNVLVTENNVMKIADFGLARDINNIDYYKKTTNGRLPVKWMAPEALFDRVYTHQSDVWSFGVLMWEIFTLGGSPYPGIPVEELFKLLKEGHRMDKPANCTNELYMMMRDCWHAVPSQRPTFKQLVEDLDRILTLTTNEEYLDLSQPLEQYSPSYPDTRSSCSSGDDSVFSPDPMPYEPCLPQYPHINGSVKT
Sequence of Tyrosine-protein kinase Fes/Fps (Homo sapiens) (P07332 whole entry): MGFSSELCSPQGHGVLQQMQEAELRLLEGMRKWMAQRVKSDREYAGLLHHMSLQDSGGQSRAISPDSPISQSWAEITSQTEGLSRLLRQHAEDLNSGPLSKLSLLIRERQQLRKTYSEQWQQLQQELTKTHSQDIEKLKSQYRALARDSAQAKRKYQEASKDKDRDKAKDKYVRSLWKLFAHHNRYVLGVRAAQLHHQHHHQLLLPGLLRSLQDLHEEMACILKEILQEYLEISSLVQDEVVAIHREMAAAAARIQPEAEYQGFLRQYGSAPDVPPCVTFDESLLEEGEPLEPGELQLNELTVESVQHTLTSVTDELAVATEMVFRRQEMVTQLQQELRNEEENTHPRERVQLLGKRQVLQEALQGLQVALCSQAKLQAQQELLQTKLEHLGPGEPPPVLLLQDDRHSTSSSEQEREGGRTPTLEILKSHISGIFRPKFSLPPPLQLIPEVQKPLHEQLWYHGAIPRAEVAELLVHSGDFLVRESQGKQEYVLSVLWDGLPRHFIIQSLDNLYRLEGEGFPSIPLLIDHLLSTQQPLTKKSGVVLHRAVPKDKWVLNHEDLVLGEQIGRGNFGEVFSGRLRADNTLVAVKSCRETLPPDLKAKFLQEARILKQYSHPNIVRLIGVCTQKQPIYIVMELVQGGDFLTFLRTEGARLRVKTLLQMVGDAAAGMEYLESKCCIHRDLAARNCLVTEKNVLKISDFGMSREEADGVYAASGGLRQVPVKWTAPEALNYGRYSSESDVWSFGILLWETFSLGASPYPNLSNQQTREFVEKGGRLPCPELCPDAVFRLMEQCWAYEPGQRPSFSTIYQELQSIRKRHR
Sequence of Receptor tyrosine-protein kinase erbB-2 (Homo sapiens) (P04626 whole entry): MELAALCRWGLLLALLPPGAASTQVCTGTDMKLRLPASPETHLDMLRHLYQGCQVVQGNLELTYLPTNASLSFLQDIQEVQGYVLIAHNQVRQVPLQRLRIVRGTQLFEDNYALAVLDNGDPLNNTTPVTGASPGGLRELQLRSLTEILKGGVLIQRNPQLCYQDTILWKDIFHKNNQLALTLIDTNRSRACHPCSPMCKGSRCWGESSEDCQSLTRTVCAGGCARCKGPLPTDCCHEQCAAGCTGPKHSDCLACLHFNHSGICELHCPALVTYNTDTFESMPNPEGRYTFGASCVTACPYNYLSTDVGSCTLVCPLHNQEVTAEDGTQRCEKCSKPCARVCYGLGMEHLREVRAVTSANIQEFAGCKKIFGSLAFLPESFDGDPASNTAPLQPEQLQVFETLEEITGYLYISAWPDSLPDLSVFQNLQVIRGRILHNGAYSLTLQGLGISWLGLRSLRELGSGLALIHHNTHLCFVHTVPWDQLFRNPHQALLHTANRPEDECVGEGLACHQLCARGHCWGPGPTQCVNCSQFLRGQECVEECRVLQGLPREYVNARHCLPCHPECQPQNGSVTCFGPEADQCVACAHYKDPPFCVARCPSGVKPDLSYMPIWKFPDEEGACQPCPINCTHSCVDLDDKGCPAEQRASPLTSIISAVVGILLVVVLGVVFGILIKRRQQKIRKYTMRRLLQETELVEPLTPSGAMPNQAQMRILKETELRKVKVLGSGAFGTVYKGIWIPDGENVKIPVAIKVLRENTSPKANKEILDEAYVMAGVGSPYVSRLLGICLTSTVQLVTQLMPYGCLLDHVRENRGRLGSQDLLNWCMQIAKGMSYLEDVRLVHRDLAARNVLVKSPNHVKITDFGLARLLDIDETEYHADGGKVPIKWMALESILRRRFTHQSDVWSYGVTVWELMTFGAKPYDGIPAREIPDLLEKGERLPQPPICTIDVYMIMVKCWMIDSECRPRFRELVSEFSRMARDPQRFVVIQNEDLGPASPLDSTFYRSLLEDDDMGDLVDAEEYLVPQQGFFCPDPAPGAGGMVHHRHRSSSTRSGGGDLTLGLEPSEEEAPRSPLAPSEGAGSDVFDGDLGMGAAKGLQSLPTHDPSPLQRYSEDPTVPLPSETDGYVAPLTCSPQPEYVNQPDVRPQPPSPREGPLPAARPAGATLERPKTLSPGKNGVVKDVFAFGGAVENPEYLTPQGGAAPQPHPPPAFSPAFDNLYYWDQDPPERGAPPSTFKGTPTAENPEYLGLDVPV

`COc1ccc2ncn(-c3cc(O[C@H](C)c4ccccc4Cl)c(C(N)=O)s3)c2c1`: the inhibition in [1] is 12%; in [2], 0.01%; in [3], 0.43%; in test [4] it was -2.13%; in test [5], -1.28%; in [6], 2.78%. The inhibition was 2.8% in [7]; 1.62% in test [8]; 4.43% in test [9]; 2.82% in [10]; 3.7% in test [11]; 2.74% in test [12]. Also, the inhibition in test [13] was 1.59%; in test [14], -0.72%; in test [15], 4.65%; in test [16] it was -0.16%; in test [17], 5.18%; in test [18] it was 1.57%. For the same compound, the inhibition in [19] was 4.59%; in test [20] it was -1.86%.
In the case of `Clc1ccc(CNc2nccc(-c3cnn4ncccc34)n2)cc1`, the inhibition was 9.79% in [1]; 2.09% in [2]; 2% in [3]; 0.83% in test [4]; 0.64% in [5]; -2.69% in test [6]. In addition, the inhibition in [7] came out at 2.99%; in test [8] it was 3.33%; in [9], 1.08%; in test [10], 3.91%; in test [11], 1.93%; in test [12] it was 0.01%. Also, the inhibition in test [13] is 1.6%; in test [14], 0.58%; in [15], -1.59%; in test [16], 0.2%; in test [17] it was 1.7%; in test [18], -0.71%. Further, the inhibition in test [19] was -0.67%; in test [20] it was 4.74%.
For `O=C(Nc1ccc(Oc2ccc3[nH]c(NC(=O)c4ccccc4)nc3c2)cc1)Nc1cc(C(F)(F)F)ccc1F`, the inhibition was 61.8% in test [1]; 5.05% in test [2]; 8.33% in test [3]; 3.63% in test [4]; 27.5% in test [5]; 2.77% in test [6]. Besides, the inhibition was 4.41% in test [7]; 6.9% in test [8]; 9.12% in test [9]; 1.59% in test [10]; 7.9% in [11]; 2.28% in test [12]. Besides, the inhibition in [13] was 2.49%; in test [14], 2.35%; in test [15] it was 6.8%; in [16], 2.19%; in [17] it was 18.8%; in test [18] it was 7.91%. For the same compound, the values for the inhibition in [19] and in test [20] were 6.31% and -0.39%, respectively.
With `COc1cc(C)c(N(C)C(=O)CN(C)C)cc1Nc1nc(Nc2cccc(F)c2C(N)=O)c2cc[nH]c2n1`, the inhibition is 4.5% in test [1]; -1.17% in [2]; -3.39% in test [3]; -2.25% in test [4]; -3.91% in test [5]; -0.03% in test [6]. Also, the inhibition in test [7] was -3.53%; in [8], 4.41%; in test [9], 4.97%; in test [10] it was 9.81%; in test [11], 23%; in [12] it was 5.04%. The inhibition in test [13] is 10.7%; in test [14], 0.07%; in [15], -3.58%; in [16] it was -2.28%; in test [17], -2.01%; in test [18], -0.36%. The inhibition is -2.8% in test [19] and -3.66% in test [20].
Regarding `CN(c1ccc(NC(=O)Nc2c(Cl)cccc2Cl)cc1)c1ccnc(Nc2cccc(CS(C)(=O)=O)c2)n1`, the inhibition was determined as 27.3% in test [1]; 2.02% in test [2]; 4.62% in [3]; 2.86% in [4]; 8.72% in test [5]; 1.88% in test [6]. Further, the inhibition in test [7] stood at 7.2%; in test [8] it was 11.2%; in [9], 17.1%; in test [10] it was 51.9%; in test [11], 77.2%; in [12], 11.1%. Further, the inhibition in test [13] was 22.5%; in test [14] it was 6.14%; in test [15], -0.4%; in test [16], 3.91%; in test [17], 13.4%; in test [18] it was 0.14%. Further, the inhibition came to 5.59% in [19] and 2.62% in test [20].
`C[C@@H](Oc1cc(-n2cnc3ccc(OCC4CCN(C)CC4)cc32)sc1C(N)=O)c1ccccc1Cl`: the inhibition in [1] is 8.25%; in test [2], 2.8%; in [3], 6.12%; in test [4], 5.24%; in test [5], 3.86%; in test [6], 41.4%. The inhibition was determined as 4.61% in [7]; 9.63% in test [8]; 13.1% in [9]; 1.28% in test [10]; 7.17% in test [11]; 4.96% in test [12]. Also, the inhibition in test [13] worked out at 7.97%; in [14] it was 5.32%; in test [15], 14%; in test [16], 9.46%; in test [17], 12.5%; in test [18] it was 11.2%. Also, the inhibition in test [19] was found to be 8.71%; in test [20] it was 3.93%.
